Most compounds without a hit are left out; they make up all but 10% or so of the library.
Luc counter – Counterscreen for Luciferase (Kinase-Glo TM) Inhibition; Luciferin 4-monooxygenase (Photuris pensylvanica), Q27757; Kinase-Glo luciferase, ATP luminescence, 8 min; Potency, µM (top dose mostly 38.3 µM), for the others: at the highest dose activity change, negative = inhibition, hits mostly inhibitors; hit rate 0.28% among 200,000; active means well fitted inhibition curve with a large enough effect; inconclusive means small, poorly fitted or top-dose-only effect; further: potency means the concentration at half of the fitted maximal effect; nearly all actives have a fitted effect of over 60% in size
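Light output from Kinase-Glo luciferase with luciferin and 10 uM ATP in 50 mM imidazole pH 7.2, KCl, MgCl2, Tween 20, BSA; compound pin-delivered, 8-min ambient incubation, then luminescence read.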
PNC assembly inh – High Content Assay for Compounds that inhibit the Assembly of the Perinucleolar Compartment; hit rate 3.1% among 140,000; activity change (PNC), negative = inhibition, % at 10 µM; PC3M PTB-GFP, PNC prevalence imaging, 16 h; hits give low values;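 active means readout at or below -70, meaning at least 70% loss of cells showing the perinucleolar compartment, a nuclear body marking cancer cells; inconclusive means readout between -30 and a set limit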;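 further: plate controls were DMSO wells for no effect and camptothecin positive control wells for full effect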
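Read-out is percentage of cells bearing a perinucleolar compartment, from automated 20x imaging of fixed, Hoechst-stained PC3M PTB-GFP cells. Cells were seeded 4 h, then exposed 16 h to compound (23 nl of library stock) in duplicate plates.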
Lamin A splicing – qHTS Assay for Modulators of Lamin A Splicing; Potency, µM (titrated, usually from 46.1 µM), for inactives: at the highest dose ratio change, negative = inhibition, actives largely listed as inhibitors; HeLa LMNA splicing GFP/RFP minigene ratio, 48 h; hit rate 0.01% among 200,000; active means well fitted inhibition curve with a large enough effect in the signal ratio, with a control signal flat, not every such curve was filed as active; inconclusive means small, poorly fitted or top-dose-only effect, or effect the other way, or a change in a side signal; the % refers to the signal ratio; further: potency means the concentration at half of the fitted maximal effect
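Read-out is the ratio of GFP to DsRed2 object intensity, acquired by 488 nm laser-scanning cytometry on HeLa lamin A-EGFP minigene reporter cells. Compound incubation 48 hrs at 37 °C in Opti-MEM with 2% FBS; DMSO 0.5% final.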
HPGD inh – qHTS Assay for Inhibitors of HPGD (15-Hydroxyprostaglandin Dehydrogenase) | hit rate 4.3% among 150,000 | purified HPGD, NADH fluorescence kinetic, PGE2 substrate | Potency, µM, without a hit: at the highest dose activity change, negative = inhibition, most hits filed as inhibitors; further: potency means the concentration at half of the fitted maximal effect
Target sequence (P15428 whole entry, looked up): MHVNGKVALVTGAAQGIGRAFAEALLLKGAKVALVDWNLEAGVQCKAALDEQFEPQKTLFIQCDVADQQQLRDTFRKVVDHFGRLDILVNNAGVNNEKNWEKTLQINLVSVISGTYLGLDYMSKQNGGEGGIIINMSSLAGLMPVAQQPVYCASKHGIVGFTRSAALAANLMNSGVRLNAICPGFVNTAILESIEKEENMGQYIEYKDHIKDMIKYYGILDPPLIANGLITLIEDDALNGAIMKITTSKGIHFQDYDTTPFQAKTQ
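20 nM HPGD preincubated 15 min at room temperature with compound in 50 mM Tris-HCl pH 8, 0.01% Tween 20. Started with 1 mM NAD+ and 30 uM prostaglandin E2; NADH fluorescence (360/450 nm) read 5 times over 30-s intervals, last minus first.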
IMPase cell inh – qHTS Assay for Identifying the Cell-Membrane Permeable IMPase Inhibitors; CHO-M1 cells, IP1 accumulation, HTRF TR-FRET ratio; inhibition (IP1 accumulation), % at 46.1 µM; 120,000 tested, under 10 active; AID 901, 2007; active means well fitted curve in the direction sought with a large enough effect in the signal ratio, not every such curve was filed as active; inconclusive means small, poorly fitted or top-dose-only effect, or a change in a side signal; inactive means no such curve, though single readings can be large or run the other way; the % refers to the signal ratio;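 further: cells stimulated with carbachol in lithium chloride buffer; plate controls were DMSO basal wells for no effect and reference inhibitor wells for full effect; higher means more IMPase inhibition seen as more IP1 and lower FRET ratio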
Target sequence (P97697 whole entry, looked up): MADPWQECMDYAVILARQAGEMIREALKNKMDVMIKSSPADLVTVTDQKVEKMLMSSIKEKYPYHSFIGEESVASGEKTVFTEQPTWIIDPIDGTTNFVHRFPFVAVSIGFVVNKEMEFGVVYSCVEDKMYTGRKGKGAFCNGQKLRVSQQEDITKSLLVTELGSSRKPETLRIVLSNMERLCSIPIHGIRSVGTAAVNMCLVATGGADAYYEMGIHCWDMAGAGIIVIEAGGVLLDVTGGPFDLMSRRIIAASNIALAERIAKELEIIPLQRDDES
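Carbachol-driven Gq signalling in CHO-M1 cells (2000/well) generates IP1. Compounds that block IMPase raise IP1 and so reduce the FRET signal from Eu-anti-IP1 and d2-IP1 after a 10 min room-temperature lysis.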
ALDH1A1 block – qHTS Assay for Inhibitors of Aldehyde Dehydrogenase 1 (ALDH1A1); AID 1030, 2008; Potency, µM (highest dose often 75.3 µM), for inactives: top-dose activity, negative = inhibition, hits mostly inhibitors; Purified ALDH1A1, NADH fluorescence, propionaldehyde substrate; hit rate 7.3% among 220,000; Aldehyde dehydrogenase 1A1 (Homo sapiens), P00352;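 further: potency means the concentration at half of the fitted maximal effect; plate controls were no enzyme wells and a reference inhibitor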
* = called active by the depositor; ? = inconclusive; / = not tested or not shown; [ ] = remark or other dose. Unless noted, the call rests on the fitted dose curve; in most records, active means well fitted inhibition curve with a large enough effect (not every such curve was filed as active); inconclusive means small, poorly fitted or top-dose-only effect, or another doubt; inactive means no such curve, though single readings can be large or run the other way. Unless noted, on the % scale 0 is the no-effect control and ±100 the full control effect.

SMILES	Luc counter	PNC assembly inh	Lamin A splicing	HPGD inh	IMPase cell inh	ALDH1A1 block
O=C(NCCSCc1ccco1)Nc1ccc(Cl)cc1	-3%	12	6%	-12%	-14	?
CCOC(=O)Cn1c(=O)n(Cc2ccco2)c(=O)c2ccc(C(=O)NCCc3ccccc3)cc21	-4%	?	9%	-12%	-2	4µM*
CCOC(=O)CSc1nnc(N)s1	6%	-12	-4%	-13%	5	?
CC(/C=N/NC(=O)CSc1n[nH]c(=O)[nH]c1=O)=C\c1ccccc1	/	/	/	/	/	4%
CCN(CC)S(=O)(=O)c1ccc(C(=O)NCc2ccc(C)cc2)cc1	1%	2	-2%	0%	8	10µM*
S=C(NCC1CCCO1)N1CCN(Cc2ccccc2)CC1 (centres undefined)	2%	/	/	/	/	25µM*
C/C(Cl)=C/Cn1c(SCCN2CCOCC2)nc2c1c(=O)[nH]c(=O)n2C	0%	?	1%	?	2	-8%
O=C1NC(=S)S/C1=C1\Sc2ccccc2N1CCCS(=O)(=O)O	1%	-6	9%	25µM*	?	25µM*
CCN(CC)C(=O)c1cn(-c2ccccc2)nc1-c1ccc2c(c1)OCCO2	5%	/	/	/	/	-8%
Cc1ccc(S(=O)(=O)NNC(=O)C(=O)NNS(=O)(=O)c2ccc(C)cc2)cc1	3%	/	?	/	/	-6%
O=C1OC(/C=C/c2ccc(Cl)cc2)=NC/1=C/c1ccco1	-3%	-30	-13%	-10%	/	2µM*
O=C(CSc1nnnn1C1CCCCC1)NNC(=O)c1ccco1	3%	/	/	/	/	4.7µM*
C=CCn1c(CNc2ccc(C)cc2)nnc1SCC(=O)N/N=C/c1ccc(O)cc1	-4%	22	-4%	-15%	4	25µM*
COCCNC(=O)COC(=O)C1=Cc2ccccc2OC1	1%	/	?	/	/	?
COC(=O)[C@@H]1CCCN1Cc1nc(Cc2ccccc2F)no1	1%	/	/	/	/	?
COC(=O)c1sc(NC(=O)c2cccc([N+](=O)[O-])c2)c(C(N)=O)c1C	0%	?	?	28µM*	/	10µM*
Cc1ccc(S(=O)(=O)N/N=C/c2cc([N+](=O)[O-])ccc2O)cc1[N+](=O)[O-]	-1%	/	?	/	/	13µM*
COc1ccc2c(c1)C(c1ccccc1OC)CC(=O)O2 (centres undefined)	0%[39.9 µM]	/	/	-9%	/	?
Cc1ccc(C)c(N2C(=O)CC(N3CCN(Cc4ccc5c(c4)OCO5)CC3)C2=O)c1 (centres undefined)	1%	55	2%	-13%	5	?
c1ccc(Cn2nnc3c(N4CCCCCC4)ncnc32)cc1	1%	-8	?	32µM*	6	?
N#Cc1cc([N+](=O)[O-])ccc1NC(=O)COC(=O)C12CC3CC(CC(C3)C1)C2	5%	/	/	/	/	22µM*
O=C(/C=C/c1ccccc1Cl)NCc1cccs1	-3%	29	-9%	14µM*	/	?
Cc1ccc(-c2csc(NC(=O)c3cccc(S(=O)(=O)N4CCN(C)CC4)c3)n2)cc1	-8%	7	?	-27%	1	2.5µM*
COc1ccc(Oc2nc(-c3ccccc3)ncc2C(=O)O)cc1	-1%	/	/	/	/	8%
Cc1ccc(NC(=O)CSc2nnc(NC(=O)CN3CCOCC3)s2)cc1	-1%	-117*	2%	-17%	0	?
Cn1c(SCc2nc3ccccc3c(=O)[nH]2)nc2ccccc21	-1%	/	?	/	/	?
CCOC(=O)c1c(N)sn(-c2ccccc2C)c1=S	11%	-21	-2%	11µM*	1	3.5µM*
CCC(Sc1nc2nccnc2c(=O)n1Cc1ccc(F)cc1)C(=O)NC1CCCCC1 (centres undefined)	/	/	7%[46 µM]	/	/	/
